According to PubChem BioAssay (NCI):
The panel holds about 79,000 compounds, 15% with a hit somewhere; the sample as a whole holds those more often. Activity calls are given as the source filed them. No stated cut-off is given here; in the data, active means growth inhibition above about 70%; inactive means the rest.

Assays:
[1] = NCI Yeast Anticancer Drug Screen. Data for the wt1 strain (AID 149);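 further: 0% = growth of vehicle-treated wt1 cultures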; conditions: S. cerevisiae wt1 strain (SPY 50644) growth inhibition, hits give high values
Procedure, shortened: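 Compounds are added to wt1 yeast cultures. Growth is then measured. Inhibition is expressed relative to vehicle-treated controls.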

[2] = NCI Yeast Anticancer Drug Screen. Data for the rad50EPP+ strain (AID 151);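 further: 0% = growth of vehicle-treated control cultures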; conditions: S. cerevisiae rad50 mutant strain, hits give high values
Procedure, shortened: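 One strain with a rad50 alteration (rad50EPP+) was compound-treated, its growth then compared to that of vehicle controls.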

[3] = NCI Yeast Anticancer Drug Screen. Data for the rad50 strain (AID 155);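 further: 0% = growth of vehicle-only cultures of the same strain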; conditions: S. cerevisiae rad50 strain growth inhibition, hits give high values
Procedure, shortened: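 Inhibition values express reduced yeast growth in compound-treated cultures relative to vehicle-treated controls.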

[4] = NCI Yeast Anticancer Drug Screen. Data for the mec2-1 strain (AID 157); conditions: S. cerevisiae mec2-1 strain, hits give high values
Procedure, shortened: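 Test agents were screened against the mec2-1 yeast strain, with defined DNA repair or cell cycle alteration. Growth was scored as inhibition against vehicle-only controls.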

[5] = NCI Yeast Anticancer Drug Screen. Data for the rad14 strain (AID 159);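 further: 0% = growth of vehicle-treated control cultures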; conditions: S. cerevisiae rad14 strain growth inhibition, hits give high values
Procedure, shortened: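 A mutant yeast strain defective in DNA damage repair is treated with compound; inhibition of its growth is scored against untreated, vehicle-exposed cultures.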

[6] = NCI Yeast Anticancer Drug Screen. Data for the sgs1 mgt1 strain (AID 161);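 further: 0% = growth of cultures given vehicle only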; conditions: S. cerevisiae sgs1 mgt1 strain, hits give high values
Procedure, shortened: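 Mutant yeast exposed to compound; growth scored against vehicle-only wells.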

[7] = NCI Yeast Anticancer Drug Screen. Data for the CLN2oe strain (AID 163);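 further: 0% = growth of vehicle-only control cultures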; conditions: S. cerevisiae CLN2oe strain, hits give high values
Procedure, shortened: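 Here, growth inhibition in a cell-cycle-altered yeast strain after compound exposure was quantified against vehicle control growth.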

[8] = NCI Yeast Anticancer Drug Screen. Data for the cln2 rad14 strain (AID 165);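 further: 0% = growth equal to vehicle treated cultures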; conditions: S. cerevisiae cln2 rad14 strain, hits give high values
Procedure, shortened: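 Growth of compound-exposed yeast (cln2 rad14 genotype) measured and expressed as inhibition relative to vehicle.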

[9] = NCI Yeast Anticancer Drug Screen. Data for the bub3 strain (AID 167); conditions: S. cerevisiae bub3 mutant strain, hits give high values
Procedure, shortened: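 Steps: expose the mutant yeast strain to compound; grow alongside vehicle-treated cultures; measure growth; express inhibition against the vehicle cultures.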

[10] = NCI Yeast Anticancer Drug Screen. Data for the wt2 strain (AID 169);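 further: 0% = growth of vehicle-treated yeast cultures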; conditions: S. cerevisiae wt2 strain growth inhibition, hits give high values
Procedure, shortened: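 Genetically defined yeast strains from a DNA-repair/cell-cycle panel were used. Compound-exposed yeast growth was measured, and the inhibition was calculated relative to vehicle treatment.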

[11] = NCI Yeast Anticancer Drug Screen. Data for the mlh1 strain (AID 171);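 further: 0% = growth of vehicle-treated control cultures of the same strain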; conditions: S. cerevisiae mlh1 strain growth inhibition, hits give high values
Procedure, shortened: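 Here the genetically defined yeast mutant is grown with each compound, and the extent to which its growth falls below that of vehicle-exposed cells is reported.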

[12] = NCI Yeast Anticancer Drug Screen. Data for the sgs1 strain (AID 173);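 further: 0% = growth of vehicle-only control cultures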; conditions: S. cerevisiae sgs1 mutant, hits give high values
Procedure, shortened: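 Relative growth inhibition, referenced to vehicle, was determined in a yeast strain with a defined alteration affecting DNA damage repair or cell cycle control after compound exposure.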

[13] = NCI Yeast Anticancer Drug Screen. Data for the mlh1 rad18 strain (AID 175); conditions: S. cerevisiae mlh1 rad18 strain growth inhibition, hits give high values
Procedure, shortened: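 In this whole-cell yeast screen, a strain with altered DNA damage repair is challenged with compound, and its growth is measured against matched vehicle-treated controls.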

[14] = NCI Yeast Anticancer Drug Screen. Data for the rad18 strain (AID 177); conditions: S. cerevisiae rad18 mutant growth inhibition, hits give high values
Procedure, shortened: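 Screen uses a yeast strain with a defined lesion in DNA damage repair; compound effect is read as loss of growth compared to untreated vehicle cultures.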

[15] = at 5.0 µM (retest, dose inferred, filed as 0.5)
[16] = at 50.0 µM (retest, dose inferred, filed as 5.0)

Measured: growth inhibition

CCN(CC)c1ccc(N=Nc2cc(S(=O)(=O)O)ccc2O)c(O)c1
active: [3]; [16] 73% | [4]; [16] 81% | [13]; [16] 75%
inactive: [1]; at 1.2 µM 8% | [1]; at 3.7 µM 15% | [1]; at 11.0 µM 20% | [1]; at 33.0 µM 29% | [1]; at 100.0 µM 51% | [2]; at 1.2 µM 8% | [2]; at 3.7 µM -8% | [2]; at 11.0 µM -19% | [2]; at 33.0 µM -23% | [2]; at 100.0 µM -46% | [3]; at 1.2 µM -11% | [3]; at 3.7 µM -19% | [3]; [15] 56% | [3]; at 11.0 µM -33% | [3]; at 33.0 µM -28% | [3]; at 50.0 µM 29.2% | [3]; at 100.0 µM -13% | [4]; at 1.2 µM -28% | [4]; at 3.7 µM -7% | [4]; [15] 55% | [4]; at 11.0 µM -19% | [4]; at 33.0 µM -9% | [4]; at 50.0 µM -14.1% | [4]; at 100.0 µM 22% | [5]; at 1.2 µM -15% | [5]; at 3.7 µM -9% | [5]; at 11.0 µM 3% | [5]; at 33.0 µM 1% | [5]; at 100.0 µM 5% | [6]; [15] -13% | [6]; [16] -3% | [6]; at 50.0 µM 66.1% | [7]; at 1.2 µM 8% | [7]; at 3.7 µM 18% | [7]; at 11.0 µM 4% | [7]; at 33.0 µM 9% | [7]; at 100.0 µM 10% | [8]; [15] 32% | [8]; [16] 39% | [8]; at 50.0 µM 21.5% | [9]; at 1.2 µM 24% | [9]; at 3.7 µM 17% | [9]; [15] 24% | [9]; at 11.0 µM 7% | [9]; at 33.0 µM 11% | [9]; [16] 45% | [9]; at 50.0 µM 50.9% | [9]; at 100.0 µM 35% | [10]; at 1.2 µM -13% | [10]; at 3.7 µM -6% | [10]; at 11.0 µM -42% | [10]; at 33.0 µM -64% | [10]; at 100.0 µM -38% | [11]; at 1.2 µM -12% | [11]; at 3.7 µM -37% | [11]; at 11.0 µM -22% | [11]; at 33.0 µM -3% | [11]; at 100.0 µM -12% | [12]; at 1.2 µM -13% | [12]; at 3.7 µM -10% | [12]; at 11.0 µM -12% | [12]; at 33.0 µM -1% | [12]; at 100.0 µM -15% | [13]; [15] 42% | [13]; at 50.0 µM 19.9% | [14]; at 1.2 µM 2% | [14]; at 3.7 µM 3% | [14]; at 11.0 µM 2% | [14]; at 33.0 µM -2% | [14]; at 100.0 µM 7%
